Rows were chosen to be rich in hits. Some 21% of all compounds tested hit in one or more screens of this group.
Pf growth 96h = P. falciparum growth inhibition at 96 hours; P. falciparum luciferase reporter growth, 96 h; Potency, µM (titrated, usually from 28.7 µM), for the others: at the top dose activity change, negative = inhibition, usual class: inhibitors; 6.9% of 320,000 active; AID 504834; further: potency means the concentration at half of the fitted maximal effect; on the % scale 0 is the no-effect control and ±100 the full control effect
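Infected RBCs, 2% Hct / 0.05% parasitemia final; luciferase-reporter P. falciparum; cpd 96 h, 37 C, 5% CO2; luciferase detection reagent; luminescence.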
Pf growth 48h = P. falciparum growth inhibition at 48 hours (one generation); P. falciparum luciferase growth in erythrocytes, 48 h; Potency, µM (series often up to 28.7 µM), for the others: at the top dose activity change, negative = inhibition, hits mostly inhibitors; 5.9% of 310,000 active; AID 504832; further: potency means the concentration at half of the fitted maximal effect; on the % scale 0 is the no-effect control and ±100 the full control effect
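Luciferase-expressing parasites in RBCs, 2% Hct / 0.1% parasitemia final; RPMI 1640 + 0.5% Albumax; 37 C, 5% CO2, one generation; luminescence read-out, lower signal = inhibition.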
CHX counter = counter-screen hit for Shiga toxin inhibitors, cycloheximide. 12% of 300,000 active. max response, %. AID 2314. cell reporter, cycloheximide protein synthesis inhibition counterscreen; in the data active means max response mostly above about 13%, no sharp cut-off; inactive means mostly below about 14%; further: read at 38.3 µM for the half of the compounds with a filed dose; 0% is about no effect
Shiga inhibitor = blocks Shiga toxin action in Vero cells | Vero cells, Shiga toxin protein synthesis inhibition reporter | inhibition, % at 38.7 µM | 9.2% of 290,000 active | AID 2315; in the data active means inhibition mostly above about 28%, no sharp cut-off; inactive means mostly below about 43%; further: 0% is about no effect
Active calls of the source: *; i = inactive; ? = inconclusive; nt = no result given; + = active, no number; [ ] = remark or other dose. Unless noted, the call rests on the fitted dose curve; in most records, active means well fitted inhibition curve with a large enough effect; inconclusive means small, poorly fitted or top-dose-only effect, or another doubt; inactive means no such curve, though single readings can be large or run the other way.

SMILES | Pf growth 96h | Pf growth 48h | CHX counter | Shiga inhibitor
Cc1ccccc1OCC(=O)N(Cc1nc(-c2ccccc2)no1)C(C)C | -7.7% | ? | -0.5 | -1.0
COc1ccccc1NC(=O)C(C)OC(=O)C1COc2ccccc2O1 (stereo not drawn) | -4.6% | 18.9% | nt | nt
CC(=O)Nc1ccc(S(=O)(=O)N2CCC(C(=O)NCCC(=O)NCc3ccccc3)CC2)cc1 | ? | 1.7% | 0.8 | 4.1
COc1ccc(N=C2SC(C(=O)O)CC(=O)N2C)cc1 (stereo not drawn) | -10.7% | 2.3% | -6.1 | -27.6
COc1ccc(S(=O)(=O)N(C)CC(=O)NCCCn2ccnc2)cc1Cl | 29.9% | 4.7% | 4.8 | -13.6
CCCNC(=O)OC[C@H]1O[C@H](CCO/N=C/c2ccc(C(=O)N3[C@H](c4ccc(C)cc4)[C@@H](C)CC[C@H]3C(=O)OC)cc2)C=C[C@@H]1Oc1ccc(OC)cc1 | 2.08µM* | ? | -0.8 | -9.7
CC(C)OC(=O)/C(=C\c1cccnc1)NC(=O)c1ccccc1 | 76.3% | 3.4% | -3.1 | -11.2
Nc1ccc2nc(SCC(=O)c3ccccc3)sc2c1 | ? | 0.0% | 45.0* | 68.1*
C=CCn1c(P(=O)(O)c2ccccc2)nc2ccccc21 | ? | 99.4% | -1.0 | 14.7
COc1ccc(NC(=O)CNc2cccc(C#N)c2)cc1Cl | -20.6% | 9.7% | 10.3 | 1.3
CC(=O)N1c2ccc(S(=O)(=O)N3CCCCC3)cc2CC1C(=O)NCc1ccc(N(C)C)cc1 (stereo not drawn) | ? | -11.8% | 6.9 | 18.2
CN(Cc1ccccc1)C(=O)c1ccc2c(c1)NC(=O)C(N1CCOCC1)S2 (stereo not drawn) | 22.6% | -22.0% | -4.3 | -12.9
COc1ccc(S(=O)(=O)n2[nH]c(=O)c(CCO)c2C)c([N+](=O)[O-])c1 | 31.4%[1.15 µM] | 7.7% | -3.5 | -3.4
COc1ccc(NC(=S)Nc2cc(C)cc(C)n2)cc1OC | ? | 43.5% | 20.7* | 24.5
COc1ccccc1NC(=O)c1ccc(S(=O)(=O)NCc2ccco2)cc1 | -0.8% | 9.7% | 37.6* | 102.9*
Cc1c(C(=O)Cc2ccccc2)n(C)c2ccccc12 | 1.8% | -13.2% | 25.1* | 26.6
c1ccc(COc2cccc(CNCc3ccccn3)c2)cc1 | -23.3% | -13.8% | 33.6* | 64.8*
O=C(CN1CCN(Cc2cccc(F)c2)CC1)NCc1ccccc1 | 8.0% | -5.7% | -0.6 | -7.6
Cc1oc(/N=C/c2ccccc2)c(C#N)c1C | ? | 20.0% | 1.1 | -4.0
COc1ccc(NC(=O)c2[nH]ncc2[N+](=O)[O-])cc1 | -5.9% | 204.2% | 25.6* | 63.5
N#Cc1c(N(CCO)CCO)nc(N)c2c(N)nc3c(c12)CC(=O)N3CC1CCCO1 (stereo not drawn) | 30.6% | 2.3% | -1.0 | 4.7
CN1CC(C(=O)c2ccccc2)C(C(=O)c2ccccc2)C1 (stereo not drawn) | 11.3% | 60.4% | 54.7* | 112.4*
COc1ccc(CNC(=O)C2=CC(c3ccc(OC)cc3)=NS(=O)(=O)N2C)cc1 | 39.5% | 7.1% | -0.5 | 10.8
CN(C)c1ccc(/C=N/NC(=O)c2ccnn2C)cc1 | 30.9% | 225.7% | 24.3* | 58.4*
CSC(=S)N/N=C/c1ccc(N(C)C)cc1 | ? | 53.9% | 42.5* | 68.2*
SMILES | Pf growth 96h | Pf growth 48h | CHX counter | Shiga inhibitor
O=C1c2cnccc2CN1Cc1ccccc1 | 3.29µM* | 40.7% | 8.4 | 1.9
CCc1ccc(C(=O)CSc2nc3cc(S(=O)(=O)N4CCOCC4)ccc3n2CC)cc1 | 10.4µM* | ? | 12.8 | 21.1
CN1C=CC(=C2C=CN(C)C=C2)C=C1 | nt | nt | 0.7 | 3.3
O=C(CSc1nnc(-c2c[nH]c3ccccc23)o1)N1c2ccccc2CCc2ccccc21 | 65.0% | ? | 9.4 | 10.5
COc1cc(C2CC(=O)C=C(O)C2)cc(OC)c1OC (stereo not drawn) | ? | 5.86µM* | -0.8 | 0.8
O=[N+]([O-])C(Br)(CO)CO | 11.0% | 4.8% | nt | nt
O=C(c1cc(-c2cccc(Cl)c2)on1)N1CCN(c2ccc(F)cc2)CC1 | ? | 8.6% | -2.9 | -18.9
Cc1ccc(-n2c(C)cc(/C=C3/SC(=O)N(CC(=O)N4CCOCC4)C3=O)c2C)nc1 | 0.0% | -2.9% | 5.5 | 15.1
O=C(CCNS(=O)(=O)c1ccc2c(c1)CCC(=O)N2)Nc1ccc2c(c1)OCCO2 | ? | 30.7% | 29.4* | 55.6*
COC(=O)Cc1c(C)c2ccc(OCC(=O)N(C)C)cc2oc1=O | 18.3% | nt | 1.0 | -5.5
Cc1cccc(C(=O)NNC(=O)c2ccccc2[N+](=O)[O-])c1 | ? | 20.0% | -3.8 | -7.7
O=C(Nc1ccc2ncccc2c1)c1cc(Cl)ccc1Cl | -19.0% | ? | 44.8* | 33.6
CN(C)CCCN(C(=O)c1ccco1)c1nc2cc3c(cc2s1)OCO3 | 4.1% | 20.0% | 11.9* | 6.9
OC(CNCCc1ccc(C(F)(F)F)cc1)COc1ccc2ccccc2c1 (stereo not drawn) | ? | ? | -10.4 | -24.2
Cc1ccc(C(=O)/C=C/NCc2ccc(F)cc2)cc1 | 33.9% | 30.1% | 48.1* | 93.3*
CCN(Cc1ccccc1)S(=O)(=O)c1cc(C(=O)NC2CCCCCC2)ccc1OC | ? | ? | 7.0 | 6.6
c1ccc2c(-c3cn4ccccc4n3)c[nH]c2c1 | ? | ? | 43.2* | 141.6*
Cc1ccccc1OC1C(=O)N(Cc2ccc3c(c2)OCO3)C1c1sccc1C (stereo not drawn) | 13.1µM* | ? | -2.1 | -13.9
CC(C)CC(=O)Nc1ccc(C(=O)CN2CCC(C)CC2)cc1 | 3.0% | 35.7% | 8.7 | -2.5
O=C(CN1CCOCC1)N/N=C/c1cccc2ccccc12 | 12.9% | 18.9% | -2.9 | -5.6
COc1ccc(CCNC(=O)C(=O)c2c(C)[nH]c3ccccc23)cc1 | ? | -5.0% | -7.4 | -5.2
O=C(Nc1ccc(OC(F)(F)F)cc1)C1CCCN(S(=O)(=O)c2cnc[nH]2)C1 (stereo not drawn) | ? | 10.6% | -2.5 | -1.4
O=C1NC(=O)c2cc(Nc3ccccc3)c(Nc3ccccc3)cc21 | nt | nt | -6.1 | -11.2
Cc1ccc2c(c1)NC(=O)c1cccnc1N2 | i | 215.1% | 50.5* | 96.7
COc1ccc(-c2nnc(N(C)C(=O)C3CCCO3)s2)cc1 (stereo not drawn) | -7.2% | 124.6% | 26.0* | +
CC(=O)NCC(=O)N1CCCC(C(=O)c2ccc(Oc3ccccc3)cc2)C1 (stereo not drawn) | 3.0% | 2.9% | 13.2 | 19.6
COc1ccc(N(Cc2cc3cc(OC)ccc3[nH]c2=O)S(=O)(=O)c2ccc(NC(C)=O)cc2)cc1 | 9.28µM* | 2.33µM* | -3.8 | -16.0
CC(C)CCCN1C(N(C)C)=NC[C@@H]1C | 66.6% | -9.8% | nt | nt
CCCCCCCCCCCCCCCCCC[N+](C)(C)CCC[Si](OC)(OC)OC | -1.5% | -11.8% | nt | nt
Cc1ccc(C(=S)NCS(=O)(=O)c2ccc(C)cc2)cc1 | 32.9% | 30.4% | 19.1* | 74.8

Bioassay records (PubChem)
